Data reported in PubChem BioAssay (NCATS).
Results filed as inconclusive are left out. Unmarked numbers belong to inactive results. Active and inactive are the calls of the source. Calls come from the whole dose curve; as a rule, active = well fitted inhibition curve with a large enough effect; inconclusive = small, poorly fitted or top-dose-only effect; inactive = no such curve, though single readings can be large or run the other way.

Test: qHTS Screen of the MIPE 4.0 Collection Against Ewings Sarcoma (TC71) (AID 1259253); note: nearly all actives have a fitted effect of over 40% in size;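 for viability (% of DMSO): 100% = DMSO-treated cells and 0% = medium-only wells without cells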
Conditions: TC71 Ewing sarcoma viability, CellTiter-Glo, 48 h; series mostly up to 45.8 µM; viability (% of DMSO): at the top concentration
In short: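 Dose series incubated 48 h with cells in RPMI plus 5% FBS, glutamine and penicillin/streptomycin; cell viability then quantified via CellTiter-Glo.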
Potency is the fitted concentration of half-maximal effect.

SMILES | viability (% of DMSO) | Potency
CCc1ccc(C=C2SC(=S)NC2=O)cc1 | 102% | –
O=C1C(Cl)=C(NCCN2CCOCC2)C(=O)c2ncccc21 | – | 6.62 µM (active)
NC1CCC(Nc2nc(Nc3ccc(C(=O)N4CCCCC4)cc3)c3ncn(-c4cccc(F)c4)c3n2)CC1 (stereo unspecified) | 118% | –
CCCCCN(C)CCC(O)(P(=O)(O)O)P(=O)(O)O | 126% | –
C[C@H](NC(=O)C(=O)Nc1ccccc1C(C)(C)C)C(=O)N[C@@H](CC(=O)O)C(=O)COc1c(F)c(F)cc(F)c1F | 108% | –
COc1ccc(-c2coc3cc(O)cc(O)c3c2=O)cc1 | 96.5% | –
O=c1c(-c2ccc(O)cc2)coc2cc(O[C@@H]3O[C@H](CO)[C@H](O)[C@H](O)[C@H]3O)ccc12 | 108% | –
CO[C@H]1C=CO[C@@]2(C)Oc3c(C)c(O)c4c(O)c(c5c(c4c3C2=O)NC2(CCN(CC(C)C)CC2)N=5)=NC(=O)C(C)=CC=C[C@H](C)[C@H](O)[C@@H](C)[C@@H](O)[C@@H](C)[C@H](OC(C)=O)[C@H]1C | 104% | –
Cn1cc(C=C2C(=O)Nc3cccnc32)c2ccccc21 | 100% | –
C[C@@H]1CCN(C(=O)CC#N)C[C@H]1N(C)c1ncnc2[nH]ccc12 | 113% | –
O=C(CCc1ccc(O)cc1)c1c(O)cc(O)cc1O[C@@H]1O[C@H](CO)[C@H](O)[C@H](O)[C@H]1O | 119% | –
CCn1cc(C(=O)O)c(=O)c2ccc(C)nc21 | 129% | –
CCOC1OC(=O)C[C@H]1NC(=O)[C@@H]1CCCN1C(=O)[C@@H](NC(=O)c1ccc(N)c(Cl)c1)C(C)(C)C (stereo partly specified) | 131% | –
CO[C@H]1C(=O)[C@]2(C)[C@@H](OC)C[C@H]3OC[C@@]3(OC(C)=O)[C@H]2[C@H](OC(=O)c2ccccc2)[C@]2(O)C[C@H](OC(=O)[C@H](O)[C@@H](NC(=O)OC(C)(C)C)c3ccccc3)C(C)=C1C2(C)C | 15% | –
CC=CC[C@@H](C)C(=O)[C@H]1C(=O)N[C@@H](C(C)C)C(=O)N(C)CC(=O)N(C)[C@@H](CC(C)C)C(=O)N[C@@H](C(C)C)C(=O)N(C)[C@@H](CC(C)C)C(=O)N[C@@H](C)C(=O)N[C@H](C)C(=O)N(C)[C@@H](CC(C)C)C(=O)N(C)[C@@H](CC(C)C)C(=O)N(C)[C@@H](C(C)C)C(=O)N1C | – | 16.6 µM (active)
CC(=Cc1ccccc1)C=C1SC(=S)N(CC(=O)O)C1=O | 123% | –
CC(C)(C)COc1ccc(-n2cc(C(=O)O)cn2)cc1C#N | 113% | –
CCC(CC)[C@H](NC(C)=O)[C@@H]1[C@H](O)[C@@H](C(=O)O)C[C@@H]1N=C(N)N | 118% | –

SMILES | viability (% of DMSO) | Potency
O=C1C[C@@H](c2ccc(O)cc2)Oc2cc(O)cc(O)c21 | 121% | –
C[C@]12CC[C@@H]3c4ccc(O)cc4C[C@@H](CCCCCCCCCS(=O)CCCC(F)(F)C(F)(F)F)[C@H]3[C@H]1CC[C@H]2O (stereo partly specified) | – | 14.8 µM (active)
CC(=O)Nc1ccc([C@H](C)C(=O)Nc2ncc(C(C)C)s2)cc1 | – | 2.96 µM (active)
NS(=O)(=O)c1cccc2c1C(=O)c1cccc(O)c1C2=O | – | 18.7 µM (active)
Nc1nc(F)nc2c1ncn2[C@@H]1O[C@H](COP(=O)(O)O)[C@@H](O)[C@H]1O | – | 14.8 µM (active)
Cc1ccc(C(=O)Nc2cccc(C(F)(F)F)c2)cc1Nc1nc(-c2cccnc2)nc2c1cnn2C | – | 18.7 µM (active)
Oc1ccc(C2=Cc3ccc(O)cc3OC2)cc1 | – | 3.72 µM (active)
COC1CCC(N(C(=O)C2CCC(C)CC2)c2cc(C3=CCCCC3)sc2C(=O)O)CC1 (stereo unspecified) | – | 20.9 µM (active)
COc1ccc(C2Sc3ccccc3N(CCN(C)C)C(=O)C2OC(C)=O)cc1 (stereo unspecified) | 115% | –
Cc1nc(N)sc1-c1ccnc(Nc2ccc(N3CCOCC3)cc2)n1 | – | 14.8 µM (active)
Clc1ccc(C(c2ccc(Cl)cc2)n2cc[n+](CC(OCc3ccc(Cl)cc3Cl)c3ccc(Cl)cc3Cl)c2)cc1 (stereo unspecified) | – | 20.9 µM (active)
COc1cc(O)c2c(c1)C(=O)c1cc(C)cc(O)c1C2=O | 115% [at 23.2 µM] | –
Cc1cc(OCCCc2c(C(=O)O)n(Cc3cccnc3)c3c(-c4c(COc5ccc(N6CCN([S+](C)(=O)[O-])CC6)cc5)nn(C)c4C)cccc23)cc(C)c1Cl | – | 20.9 µM (active)
C[N+]1(C)[C@@H]2CC(OC(=O)[C@H](CO)c3ccccc3)C[C@H]1[C@H]1O[C@@H]12 (stereo partly specified) | 116% | –
COc1ccc(Cc2nccc3cc(OC)c(OC)cc23)cc1OC | – | 18.7 µM (active)
CC(=O)N(C)C1(c2ccccc2)CCN(CCC[C@]2(c3ccc(Cl)c(Cl)c3)CCCN(C(=O)c3ccccc3)C2)CC1 | – | 20.9 µM (active)
CO[C@H]1C=CC=C(C)C(=O)NC2=CC(=O)C(NCCN(C)C)=C(C[C@@H](C)C[C@H](OC)[C@@H](O)[C@@H](C)C=C(C)[C@@H]1OC(N)=O)C2=O | – | 0.235 µM (active)
COc1cc2nc(-c3ccc(N4CCN(C)CC4)cc3)nc(NCCN3CCOCC3)c2cc1OC | – | 0.132 µM (active)
